In all, about 360,000 compounds went through this assay and about 690 (0.19%) were called active. The full list was thinned out, with actives kept by preference. Unmarked numbers belong to inactive results.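 The calls were made as follows: active = fluorescence ratio to DMSO below 75%, the collection mean minus 3 SD; inconclusive = too few cells collected in the well; inactive = the rest.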

In this experiment the target is ATP-binding cassette sub-family B member 6 (Homo sapiens) (UniProt Q9NP58). Put plainly: ABCB6 transporter inhibitors, primary screen, K562-ABCB6 cells, flow cytometry, MLPCN library (AID 602162).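 Also: signal is porphyrin accumulated inside mitochondria; 100% equals median channel fluorescence of DMSO control wells; lower ratio means ABCB6 inhibition with less porphyrin fluorescence.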 The conditions noted are these: K562-ABCB6 porphyrin accumulation, 1 h, at 10 µM, hits give low values.
ATP-binding cassette sub-family B member 6 (Homo sapiens), sequence (Q9NP58 whole entry, looked up): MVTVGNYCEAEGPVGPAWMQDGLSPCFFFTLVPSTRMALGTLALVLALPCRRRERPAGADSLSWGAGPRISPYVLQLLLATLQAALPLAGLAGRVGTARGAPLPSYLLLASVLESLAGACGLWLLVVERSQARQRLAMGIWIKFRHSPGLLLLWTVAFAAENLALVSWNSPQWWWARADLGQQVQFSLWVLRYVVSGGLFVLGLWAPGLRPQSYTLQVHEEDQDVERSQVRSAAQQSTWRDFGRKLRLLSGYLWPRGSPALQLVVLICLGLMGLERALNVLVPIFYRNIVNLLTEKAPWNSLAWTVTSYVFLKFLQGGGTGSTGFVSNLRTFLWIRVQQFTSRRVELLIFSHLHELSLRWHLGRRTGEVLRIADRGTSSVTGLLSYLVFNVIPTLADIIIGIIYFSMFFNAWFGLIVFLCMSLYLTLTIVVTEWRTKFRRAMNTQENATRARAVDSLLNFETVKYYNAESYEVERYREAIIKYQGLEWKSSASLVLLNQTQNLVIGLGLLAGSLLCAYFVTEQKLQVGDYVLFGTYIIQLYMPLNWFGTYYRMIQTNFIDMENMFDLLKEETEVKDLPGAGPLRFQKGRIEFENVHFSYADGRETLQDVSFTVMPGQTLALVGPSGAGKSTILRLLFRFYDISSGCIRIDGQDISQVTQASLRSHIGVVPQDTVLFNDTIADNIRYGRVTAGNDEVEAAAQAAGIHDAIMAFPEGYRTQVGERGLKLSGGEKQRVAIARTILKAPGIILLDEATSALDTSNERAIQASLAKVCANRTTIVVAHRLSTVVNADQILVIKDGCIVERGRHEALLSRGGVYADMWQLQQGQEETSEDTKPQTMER
With `COc1ccccc1C(=O)C(O)c1ccccc1OC` (stereo unspecified), the fluorescence ratio to DMSO was 73% (active). As for `O=C(NC1CCCCC1)c1ccc2c(=O)n(CC3CCCO3)c(=O)[nH]c2c1` (stereo unspecified), the fluorescence ratio to DMSO was 97%.

For the molecule `O=C(CS(=O)(=O)Cc1ccccc1)Nc1cccnc1`, the fluorescence ratio to DMSO was 93%. As to `Cc1ccc(Cl)cc1N1CCN(C(=O)c2cccc3c(=O)c(C)c(-c4ccccc4)oc23)CC1`, the fluorescence ratio to DMSO is 73% (active). On to `CCOc1ccc(NC(=O)CCC(=O)NNC(=O)NC2CCCCC2)cc1`, for which the fluorescence ratio to DMSO is 98%. As for `CCOC(=O)CSc1nc(N2CCOCC2)c2c(c1C#N)CC(C(C)C)OC2` (stereo unspecified), the figure is 97%; as for `COC(=O)c1ccc(CN2C(=O)C(Cc3ccccc3)ON=C2c2ncccc2C)o1` (stereo unspecified), 94%. Take `CCOc1ccc(CCNC(=O)CN2C(=O)NC3(CCc4ccccc43)C2=O)cc1OCC` (stereo unspecified): the fluorescence ratio to DMSO is 103%. Regarding `O=C(NCCSc1ncc(-c2ccccc2)[nH]1)c1ccco1`, the fluorescence ratio to DMSO was 74% (active). In the case of `CC(C)(C)Cc1c(C2CCCCC2)nc2ccc(Br)cn12`, the fluorescence ratio to DMSO was 101%.

Regarding `O=C(O)c1ccn(COc2ccc(Br)cc2)n1`, the fluorescence ratio to DMSO was 95%.

Consider `CC(Oc1ccccc1)C(=O)NN1Cc2ccccc2C1=N` (stereo unspecified), for which the fluorescence ratio to DMSO was 99%. On to `O=C1NC2(CCCCCC2)C(=O)N1CCS(=O)(=O)Oc1ccccc1`, for which the fluorescence ratio to DMSO was 96%. Consider `Cc1cc(Cl)ccc1OCCCC(=O)NCc1ccccn1`, for which the fluorescence ratio to DMSO is 89%. For the molecule `O=C(/C=C/c1ccccc1)Oc1coc(CSc2ncccn2)cc1=O`, the fluorescence ratio to DMSO was 104%. In the case of `COc1cc(CN2CCCC(C(=O)c3ccc(SC)cc3)C2)cc(Cl)c1O` (stereo unspecified), the fluorescence ratio to DMSO is 96%. As for `COc1ccc(OC)c(C(=O)NC(CC(N)=O)c2ccc(N3CCC(N4CCCCC4)CC3)c([N+](=O)[O-])c2)c1` (stereo unspecified), the figure is 92%; as for `CCCCn1nc(C(=O)N2CCc3ccccc32)c2ccccc2c1=O`, 102%; as for `O=C(Cc1ccc([N+](=O)[O-])cc1)NCCS(=O)(=O)N1CCN(c2ccccc2)CC1`, 107%. In the case of `Cc1ccc(C(=O)Nc2ccccc2-c2ccccc2)cc1S(=O)(=O)Nc1ccccc1` it was 99%. As for `Cc1ccn(-c2cccc(-n3ccc(C)n3)n2)n1`, the fluorescence ratio to DMSO was 104%.

Source of the values: PubChem BioAssay AID602162 (NMMLSC, 2011).
